This is part of a sample that, as a whole, favours compounds with a hit. Of some 83,000 tested, about 20% had one in any assay.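 How to read the values: 0–100, growth inhibition (40 = 60% inhibited); 0, no net growth; -100 to 0, cell death (-40 = 40% of starting cells died; -100 = all dead).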 The source made the active and inactive calls. Rule for the calls: active = growth percent below 10; inactive = the rest.

The subject of the experiment is HL-60(TB) leukemia. The experiment in a line: NCI-60 one-dose screen, 48 h (100 = growth as untreated, 0 = no growth, -100 = all killed). As to conditions: 10 µM unless noted.
Take `O=C(CSc1nnc(Nc2ccccc2)s1)NCCc1ccc(F)cc1`: the growth was 110% (inactive).

As to `Cc1cc(C)c2nc(C)c(C)[n+]([O-])c2c1`, the growth is 85.7% (inactive).

Consider `O=[N+]([O-])c1ccc(N/N=C/c2cccc3ccccc23)nc1`, for which the growth is 26.4% (inactive). As for `O=C1C(Nc2ccccn2)=C(I)C(=O)c2ncccc21`, the growth is -55.5% (active). With `CCOC(=O)C1=C(C)N(C)C(=O)N(C)C1c1ccccc1` (stereo not given) the figure was -4.05% (active); with `NC(N)=NC(N)=NCCCc1ccccc1`, 55.7% [100 µM] (inactive). In the case of `CCN=c1sc2c(n1NC(=O)c1cc3ccc1CCc1ccc(cc1)CC3)C(=O)c1ccccc1C2=O`, the growth is -18.3% (active). Under `Cc1cc(Nc2cc(N3CCN(C)CC3)nc(/C=C/c3ccccc3)n2)n[nH]1` stands -29.7% (active); under `COc1cc(/C=C/c2cc(/C=C/c3ccc(O)c(OC)c3)[nH]c(=O)n2)ccc1O`, 61.3% (inactive); under `Cc1cc2cccnc2c2ncccc12`, -11.4% (active). In the case of `Cc1cnc(C(=O)Nc2nc3ccc(S(=O)(=O)Nc4ccc(C(C)(C)C)cc4)cc3[nH]2)cn1`, the growth is -18.2% (active).

Consider `Clc1ccc(Nc2nnc(-c3ccc4c(c3)OCO4)o2)cc1`, for which the growth is 80.1% (inactive).

On to `CCN(CC)CCCC(C)N/C(=C1\C(=O)NC(=O)\C1=C(/NC(C)CCCN(CC)CC)c1cccc(OC)c1)c1cccc(OC)c1` (stereo not given), for which the growth was -35.6% (active). As to `COC(=O)C(Cc1ccccc1)NC(=O)c1ccc(NC(=O)c2[nH]c(C)c(Cl)c2Cl)c(OC(C)C)c1` (stereo not given), the growth was 99.7% (inactive).

Take `CCOC1=C(Cl)C(=O)C(OCC)=C(Cl)C1=O`: the growth was 52.3% (inactive). With `N#CCCCCCn1c2ccccc2c2c3c(c4c5ccccc5[nH]c4c21)C(=O)N(O)C3=O`, the growth is -46% (active).

As to `CCCCc1n(Cc2ccc3ccccc3n2)cc[n+]1Cc1ccc2ccccc2n1`, the growth was -44.7% (active). With `C#C[C@]1(O)CC[C@H]2[C@@H]3CC=C4c5sc(-c6cccc(Br)c6)nc5CC[C@]4(C)[C@H]3CC[C@@]21C`, the growth was 77.9% (inactive). For `CCOC(=O)C1=C(C)N=C2Sc3cccc(OC)c3N2[C@H]1c1ccccn1`, the growth was 105% (inactive). Under `Cc1cc2nc3c4cc(N)ccc4n(CCN(C)C)c3nc2cc1C` stands 4.7% (active); under `CC(C)N1CCN(c2ccc(OC[C@H]3CO[C@](Cn4cncn4)(c4ccc(Cl)cc4Cl)O3)cc2)CC1`, 91.3% (inactive); under `COc1cc(Oc2cc(-c3cccnc3)ccc2NC(=O)Nc2ccc(F)cc2F)cc(OC)c1OC`, 91.3% (inactive). Turning to `O=C(Nc1ncc(Cc2ccc(Cl)cc2)s1)c1ccc2c(c1)OCCO2`, the growth is -49.3% (active). Consider `COc1ccccc1NC(=O)C1=C(C)NC(C)=C(C(=O)Nc2ccccc2OC)C1c1cccc([N+](=O)[O-])c1`, for which the growth is 66.7% (inactive). `CC(C)OC(=O)NNC(=O)c1ccncc1`: the growth is 85.2% (inactive). With `CCCCOC(OCCCC)c1ccccc1`, the growth was 96.7% (inactive). As for `Cc1ccc(Nc2nc(N)nc(Nc3ccc4ccccc4c3)n2)cc1`, the growth is 22.5% (inactive).

In the case of `COc1ccc2c(c1)CC[C@@H]1[C@@H]2CC[C@]2(C)C3C(=CCC4C(=O)N(c5ccccc5)C(=O)C43)C[C@@H]12` (stereo not given in full), the growth is 81.6% (inactive). With `COc1ccc(Nc2nc(NCc3ccccc3)c3ccccc3n2)cc1`, the growth is 89.5% (inactive). Take `CC[C@]12C=CCN3CC[C@@]4(c5cc([C@H]6CCC(=O)N6)c(OC)cc5N(C)[C@H]4[C@@](O)(C(=O)OC)[C@@H]1OC(C)=O)[C@@H]32`: the growth is 109% [2.5 µM] (inactive). As for `COc1cc(NCCCN)c2ncccc2c1`, the growth was 68% (inactive).

Consider `CNc1ccccc1C(N)=O`, for which the growth was 114% (inactive). Under `N=C(N)c1ccc(OCCSCCOc2ccc(C(=N)N)cc2)cc1` stands 77.9% (inactive); under `Fc1ccc(CNc2c3ccccc3nc3ccccc23)cc1`, 21.3% (inactive); under `O=c1ccc2nc(C(F)(F)F)nn(-c3ccccc3)c-2c1`, -36.6% (active).

Regarding `CN1CCN(Cc2ccc(NC(=O)c3[nH]ncc3Nc3ncnc4c3CCC4)cc2)CC1`, the growth is -22.1% (active). As for `COc1ccc(-c2cc(-c3ccc(OC)c(OC)c3)nc(SCCCC(=O)NO)n2)cc1`, the growth is -34.9% (active). Under `CC[C@@H]1O[C@H](O[C@@H](c2cnc[nH]2)[C@H](NC(=O)c2nc([C@H](CC(N)=O)NC[C@@H](N)C(N)=O)nc(N)c2C)C(=O)N[C@H](C)[C@H](O)[C@H](C)C(=O)N[C@@H](C(=O)NCCc2nc(-c3nc(C(=O)NCCCCN=C(N)N)cs3)cs2)[C@@H](C)O)[C@H](O[C@@H]2O[C@H](CO)[C@H](O)[C@H](OC(N)=O)[C@@H]2O)[C@H](C)[C@@H]1C` stands 84.4% (inactive); under `Oc1ccc2ccccc2c1CN1CCOCC1`, 105% (inactive). As for `CC(C)(CC(=O)O)CC(=O)O`, the growth is 103% (inactive).

The values above are taken from PubChem BioAssay (NCI).
